Measured values: PubChem BioAssay (Tox21)
Results filed as inconclusive are left out. Calls of active or inactive are those of the source. Unless noted, calls come from the whole dose curve; as a rule, active = well fitted curve in the direction sought with a large enough effect in the repeat runs; inconclusive = weak or mixed curves; inactive = flat fitted curve, though single readings scatter.

Tests used:
[1] = qHTS assay to test for compound auto fluorescence at 460 nm (blue) in HEK293 cell free culture (AID 720681); conditions: cell-free medium, autofluorescence 405/460 nm (blue); series mostly up to 91.3 µM
How it was run: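 Test compounds were pinned into cell-free culture medium (DMEM with 10% FBS) and fluorescence was read directly at Ex/Em 405/460 nm. Signals were expressed as fluorescence equivalents of triamterene, with DMSO vehicle as control.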

[2] = qHTS assay to test for compound auto fluorescence at 535 nm (green) in HEK293 cell free culture (AID 720682); conditions: cell-free medium, green autofluorescence 485/535 nm; series mostly up to 91.3 µM
How it was run: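 Intrinsic compound fluorescence is measured in culture medium containing 10% FBS, with excitation at 485 nm and detection at 535 nm, referenced to fluorescein.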

[3] = qHTS assay to test for compound auto fluorescence at 590 nm (red) in HEK293 cell free culture (AID 720683); conditions: cell-free medium autofluorescence, Ex540/Em590 red; series mostly up to 91.3 µM
How it was run: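 Tox21 10K library compounds were pinned into cell-free DMEM with 10% FBS and fluorescence was read at excitation 540 nm. Activity is expressed as Rose Bengal sodium equivalency.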

[4] = qHTS assay to test for compound auto fluorescence at 590 nm (red) in HepG2 cell free culture (AID 720684); conditions: cell-free medium autofluorescence, red 540/590 nm; series mostly up to 91.3 µM
How it was run: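 Ex 540 / Em 590 nm read of compound in cell-free MEM (10% FBS). Rose Bengal sodium reference.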

[5] = qHTS assay to test for compound auto fluorescence at 535 nm (green) in HepG2 cell free culture (AID 720686); conditions: Cell-free medium, green autofluorescence 485/535 nm; series mostly up to 91.3 µM
[6] = qHTS assay to test for compound auto fluorescence at 460 nm (blue) in HepG2 cells (AID 720687); conditions: autofluorescence 405/460 nm, 1 h; series mostly up to 91.3 µM; note: potency is the fitted concentration of half-maximal effect
How it was run: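 Cells (2,000/well in MEM with 10% FBS) attached overnight at 37 C, then were exposed to compound or DMSO for 1 hr at 37 C, 5% CO2. Fluorescence read at Ex/Em 405/460 nm, expressed as triamterene-equivalent signal.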

[7] = qHTS assay to test for compound auto fluorescence at 460 nm (blue) in HepG2 cell free culture (AID 720685); conditions: Cell-free culture medium, blue autofluorescence 405/460 nm; series mostly up to 91.3 µM; note: potency is the fitted concentration of half-maximal effect
How it was run: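 Cell-free plates of MEM plus 10% FBS received 23 nL compound or DMSO vehicle; blue-channel (405/460 nm) intensity scored against triamterene as reference fluorophore.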

[8] = target: Glucocorticoid receptor (Homo sapiens) (UniProt P04150); assay: qHTS assay to identify small molecule agonists of the glucocorticoid receptor (GR) signaling pathway (AID 720691; active = well fitted activation curve with a large enough effect in the signal ratio in the repeat runs, not every such curve was filed as active; the % refers to the signal ratio); conditions: GR-bla HeLa, beta-lactamase reporter ratio, 18 h; series mostly up to 62.4 µM
Chain of Glucocorticoid receptor (Homo sapiens) (P04150 whole entry, looked up): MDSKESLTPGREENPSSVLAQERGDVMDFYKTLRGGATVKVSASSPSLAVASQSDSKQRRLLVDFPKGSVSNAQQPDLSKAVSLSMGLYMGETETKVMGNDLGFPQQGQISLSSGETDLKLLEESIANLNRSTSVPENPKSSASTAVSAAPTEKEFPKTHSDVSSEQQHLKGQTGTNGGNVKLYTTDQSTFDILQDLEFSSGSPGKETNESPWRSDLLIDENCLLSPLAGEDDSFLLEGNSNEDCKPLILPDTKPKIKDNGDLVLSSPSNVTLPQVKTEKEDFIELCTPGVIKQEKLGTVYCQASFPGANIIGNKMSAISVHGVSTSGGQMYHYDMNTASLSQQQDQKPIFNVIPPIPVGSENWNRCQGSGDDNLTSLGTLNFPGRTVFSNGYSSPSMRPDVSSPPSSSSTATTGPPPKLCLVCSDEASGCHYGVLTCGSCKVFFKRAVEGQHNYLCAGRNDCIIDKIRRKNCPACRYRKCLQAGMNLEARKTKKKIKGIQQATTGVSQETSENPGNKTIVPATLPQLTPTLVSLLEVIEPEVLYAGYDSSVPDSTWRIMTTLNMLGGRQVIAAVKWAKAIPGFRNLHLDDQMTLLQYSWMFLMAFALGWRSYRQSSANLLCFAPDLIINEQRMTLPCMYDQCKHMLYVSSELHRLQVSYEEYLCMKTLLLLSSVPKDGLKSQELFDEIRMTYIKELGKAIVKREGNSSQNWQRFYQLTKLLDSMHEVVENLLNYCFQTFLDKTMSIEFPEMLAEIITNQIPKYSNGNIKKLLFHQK
How it was run: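 Agonist-mode qHTS in HeLa cells stably expressing a glucocorticoid-response-element beta-lactamase reporter. Fluorescence intensity read with FRET substrate (2 h, room temperature) after 18 h compound treatment at 37 C.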

[9] = target: Glucocorticoid receptor (Homo sapiens) (UniProt P04150); assay: qHTS assay to identify small molecule antagonists of the glucocorticoid receptor (GR) signaling pathway (AID 720692; active = well fitted inhibition curve with a large enough effect in the signal ratio in the repeat runs, not every such curve was filed as active; the % refers to the signal ratio); conditions: GR-bla HeLa, beta-lactamase FRET ratio, dexamethasone-stimulated, 18 h; series mostly up to 58.5 µM
How it was run: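 Inhibition of dexamethasone-driven (5 nM final) beta-lactamase expression was measured in GRE-reporter HeLa cells over 18 h at 37C. Fluorescence was read after 2 h with the B/G FRET substrate at room temperature.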

Measured: Potency
Tags give direction and shape of the fitted curve or compound fluorescence and quenching.

O=C(O)CCCCCCCCCCCC(=O)O
not listed: [7] | [8] | [9]
inactive: all other assays above

CCC(=O)O[C@H]1[C@H](O[C@@H]2[C@@H](C)[C@H](O[C@H]3C[C@@](C)(OC)[C@@H](O)[C@H](C)O3)[C@@H](C)C(=O)O[C@H](CC)[C@@](C)(O)[C@H](O)[C@@H](C)C(=O)[C@H](C)C[C@@]2(C)O)O[C@H](C)C[C@@H]1N(C)C
not listed: [9]
inactive: all other assays above

CCC/C=C/C=O
inactive: all assays above

O=C(O)c1ccc(O)cc1
not listed: [1] | [7]
inactive: all other assays above

CN(C)C
not listed: [8] | [9]
inactive: all other assays above

c1ccc2cc3ccccc3cc2c1
not listed: [7]
inactive: all other assays above

c1ccc2c(c1)[nH]c1ccccc12
not listed: [1] | [7]
inactive: all other assays above

CN(Cc1cnc2nc(N)nc(N)c2n1)c1ccc(C(=O)N[C@@H](CCC(=O)O)C(=O)O)cc1
inactive: [2] | [3] | [4] | [5]
active: [7] 35.5 µM [fluorescent] | [6] 35.5 µM [fluorescent]

CC1(C)C(C=C(Cl)Cl)C1C(=O)OCc1cccc(Oc2ccccc2)c1 (stereo not drawn)
not listed: [1] | [7]
inactive: all other assays above

COCCOCCOCCO
not listed: [1]
inactive: all other assays above
